From PubChem BioAssay AID624390 (National Center for Advancing Translational Sciences (NCATS), 2012)

molecular target: Pyruvate kinase PKLR (Homo sapiens) (UniProt P30613); assay: qHTS for Activators of Human Muscle Isoform Pyruvate Kinase: Extended Characterization against Liver Pyruvate Kinase Probe 2; conditions: purified hPK-L, ATP production, Kinase-Glo luminescence; series mostly up to 57.7 µM; activity change, positive = activation: at the top concentration
Procedure: Human pyruvate kinase liver (hPK-L) enzyme was supplied as a highly purified (>95% pure) preparation from Harvard Medical School and assayed for its ability to generate ATP from ADP using phosphoenolpyruvate (PEP) as a substrate. ATP generation was detected in a coupled reaction by luciferase-mediated luminescence, an ATP-dependent process. Pyruvate kinase substrates, PEP and ADP, were present in the assay at Km and approximately 10-fold below Km respectively. The enzyme was assayed at an intermediate level of activity to screen for both inhibitors and activators. NIH Chemical Genomics Center [NCGC] NIH Molecular Libraries Probe Centers Network [MLPCN] MLPCN Grant: MH085679 Assay Submitter (PI): Matthew G. Vander Heiden, Harvard Medical School
Three uL of substrate mix (at r.t.) in assay buffer (50 mM Imidazole pH7.2, 50 mM KCl, 7 mM MgCl2, 0.01% Tween 20, 0.05% BSA) was dispensed into white solid bottom 1,536 well microtiter plates so that the final concentrations of substrates in the assay were 0.1 mM ADP and 0.5 mM PEP. 23 nL of compound were delivered by a pin tool and 1 uL of enzyme mix (final concentration of 0.1 nM) in assay buffer (4 degree Celsius) was added. Plates were incubated at room temperature for 1 hour. Two uL of detection mix (Kinase-Glo, Promega; at 4 degree Celsius protected from light) was added and luminescence read by a ViewLux (Perkin Elmer) at 1 second exposure/plate. Data were normalized to the uninhibited (row 31). Additionally, a no enzyme and 5-fold enzyme control was dispensed in row 32, split equally between the two conditions.

Pyruvate kinase PKLR (Homo sapiens), sequence (P30613 whole entry, looked up, canonical isoform): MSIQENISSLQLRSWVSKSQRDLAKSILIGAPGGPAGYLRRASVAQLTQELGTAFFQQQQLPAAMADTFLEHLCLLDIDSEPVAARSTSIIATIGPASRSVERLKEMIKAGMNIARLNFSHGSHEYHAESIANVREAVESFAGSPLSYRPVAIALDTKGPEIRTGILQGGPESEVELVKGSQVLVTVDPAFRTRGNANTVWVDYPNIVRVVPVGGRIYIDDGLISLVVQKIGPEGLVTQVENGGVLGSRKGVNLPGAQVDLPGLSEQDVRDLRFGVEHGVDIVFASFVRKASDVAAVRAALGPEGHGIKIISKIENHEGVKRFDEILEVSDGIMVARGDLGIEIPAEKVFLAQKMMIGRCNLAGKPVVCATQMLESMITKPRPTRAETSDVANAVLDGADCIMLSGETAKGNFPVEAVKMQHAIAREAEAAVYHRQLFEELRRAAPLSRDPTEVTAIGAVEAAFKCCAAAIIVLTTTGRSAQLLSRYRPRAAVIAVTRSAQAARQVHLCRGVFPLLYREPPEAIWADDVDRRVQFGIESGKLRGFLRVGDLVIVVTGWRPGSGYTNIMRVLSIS

Activity change, positive = activation, inactive:
Nc1cccc(S(=O)(=O)N2CCCN(S(=O)(=O)c3ccc4c(c3)OCCO4)CC2)c1 10.9%, O=S(=O)(c1ccc2c(c1)OCCO2)N1CCN(S(=O)(=O)c2c(F)cccc2F)CC1 -0.557%, Cc1ccc(NS(=O)(=O)c2ccc3c(c2)CCC(=O)N3)cc1C -1.46%, COc1cccc(Cn2ncc3c4sc(S(C)=O)cc4n(C)c3c2=O)c1 (centres undefined) -7.39%
